The campaign covered roughly 5,500 compounds. About 2,000 (36%) were called active. Roughly 18% stayed inconclusive and do not appear here. No stated cut-off is given here; in the data, active means normalized growth mostly below about 0.91 (no sharp cut-off); inconclusive means no clear call, values can overlap the other calls; inactive means mostly above about 0.92. This is one part of the list.
Test: chemical genetic growth profiling, strain panel (AID 1159580);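 further: tested at 20 µM; growth read once vehicle control cultures reached saturation at 30 °C; 1 = growth at the plate median or of vehicle wells; lower values mean less growth of the strain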
Details: S. cerevisiae deletion strains, growth OD

Measured: normalized growth

CC(=O)O[C@]1(C(C)=O)CCC2C3C=C(Cl)C4=CC(=O)[C@@H]5C[C@@H]5[C@]4(C)C3CC[C@@]21C (some centres undefined)
inactive: locus YAL021C, strain ccr4, hits give low values 1.06 | locus YAL026C, strain drs2, hits give low values 1.02 | locus YAL030W, strain snc1, hits give low values 1.01 | locus YBL061C, strain skt5, hits give low values 1.01 | locus YBR009C, strain hhf1, hits give low values 0.973 | locus YBR023C, strain chs3, hits give low values 1 | locus YBR171W, strain sec66, hits give low values 1.02 | locus YBR231C, strain swc5, hits give low values 1.03 | locus YBR279W, strain paf1, hits give low values 0.997 | locus YCL011C, strain gbp2, hits give low values 0.99 | locus YCL016C, strain dcc1, hits give low values 0.992 | locus YCL061C, strain MRC1, hits give low values 1.02 | locus YCL069W, strain vba3, hits give low values 1.01 | locus YCR088W, strain abp1, hits give low values 1.01 | locus YDL005C, strain med2, hits give low values 1 | locus YDL040C, strain nat1, hits give low values 1.01 | locus YDR001C, strain nth1, hits give low values 1.01 | locus YDR069C, strain doa4, hits give low values 1.04 | locus YDR137W, strain rgp1, hits give low values 0.968 | locus YDR159W, strain sac3, hits give low values 0.946 | locus YDR195W, strain ref2 1.05 | locus YDR297W, strain sur2, hits give low values 1.02 | locus YDR334W, strain swr1, hits give low values 1 | locus YDR335W, strain msn5, hits give low values 1.01 | locus YDR392W, strain spt3, hits give low values 0.861 | locus YEL003W, strain gim4, hits give low values 1.02 | locus YEL037C, strain rad23, hits give low values 1.02 | locus YEL061C, strain CIN8 (second series), hits give low values 1.01 | locus YER015W, strain faa2, hits give low values 1 | locus YER016W, strain bim1, hits give low values 1.01 | locus YER111C, strain swi4, hits give low values 1.02 | locus YER155C, strain BEM2 (second series), hits give low values 1.05 | locus YFR010W, strain ubp6, hits give low values 1.03 | locus YGL167C, strain pmr1, hits give low values 1.03 | locus YGL173C, strain kem1, hits give low values 1.02 | locus YGL227W, strain vid30, hits give low values 0.997 | locus YGL240W, strain doc1, hits give low values 1.02 | locus YGL253W, strain hxk2, hits give low values 0.973 | locus YHR013C, strain ard1, hits give low values 1.03 | locus YHR027C, strain rpn1, hits give low values 1.01 | locus YHR030C, strain SLT2, hits give low values 1.03 | locus YHR079C, strain IRE1, hits give low values 1.02 | locus YHR142W, strain chs7, hits give low values 0.988 | locus YJL092W, strain hpr5, hits give low values 1.02 | locus YJL095W, strain BCK1 (second series), hits give low values 1.02 | locus YJL095W, strain BCK1, hits give low values 1.02 | locus YJL115W, strain asf1, hits give low values 1.01 | locus YJL129C, strain trk1, hits give low values 1.01 | locus YJL154C, strain vps35, hits give low values 1.01 | locus YJL164C, strain tpk1, hits give low values 0.992 | locus YJL166W, strain qcr8, hits give low values 1.02 | locus YJR066W, strain TOR1, hits give low values 0.997 | locus YKL160W, strain elf1, hits give low values 1.01 | locus YKR026C, strain gcn3, hits give low values 1.01 | locus YKR091W, strain srl3, hits give low values 1.01 | locus YLL001W, strain dnm1, hits give low values 1.02 | locus YLL026W, hits give low values 1.01 | locus YLL041C, strain sdh2, hits give low values 1.01 | locus YLR027C, strain aat2, hits give low values 1.02 | locus YLR113W, strain HOG1, hits give low values 1.03 | locus YLR221C, strain rsa3, hits give low values 0.982 | locus YLR258W, strain gsy2, hits give low values 1.01 | locus YLR262C, strain YPT6 (second series), hits give low values 0.977 | locus YLR320W, strain mms22, hits give low values 0.979 | locus YLR342W, strain FKS1, hits give low values 1.01 | locus YLR357W, strain rsc2, hits give low values 0.999 | locus YLR370C, strain arc18, hits give low values 1.02 | locus YLR384C, strain iki3, hits give low values 1.01 | locus YML120C, strain ndi1, hits give low values 1.02 | locus YMR058W, strain fet3, hits give low values 1.02 | locus YMR125W, strain sto1, hits give low values 1.02 | locus YMR129W, hits give low values 1.01 | locus YMR205C, strain PFK2, hits give low values 0.991 | locus YMR231W, strain pep5, hits give low values 1.01 | locus YNL071W, strain lat1, hits give low values 0.963 | locus YNL183C, strain NPR1, hits give low values 0.986 | locus YNL209W, strain ssb2, hits give low values 0.999 | locus YNL248C, strain rpa49, hits give low values 1.01 | locus YNL322C, strain KRE1 (second series), hits give low values 1.01 | locus YNR049C, strain mso1, hits give low values 1 | locus YOR001W, strain rrp6, hits give low values 1.03 | locus YOR070C, strain gyp1, hits give low values 1 | locus YOR080W, strain dia2, hits give low values 1.02 | locus YOR083W, strain WHI5, hits give low values 0.983 | locus YOR106W, strain vam3, hits give low values 1.01 | locus YOR231W, strain MKK1, hits give low values 1.02 | locus YOR265W, strain rbl2, hits give low values 1.02 | locus YOR270C, strain vph1, hits give low values 0.954 | locus YOR290C, strain snf2, hits give low values 0.995 | locus YPL051W, strain arl3, hits give low values 1.01 | locus YPL078C, strain atp4, hits give low values 1.01 | locus YPL106C, strain sse1, hits give low values 1.04 | locus YPL240C, strain hsp82, hits give low values 1.02 | locus YPL256C, strain CLN2, hits give low values 1.03

Reference: PubChem BioAssay AID1159580 (chemical genetic matrix, 2015)
